Reference: PubChem BioAssay AID1532 (PCMD, 2009)
Hit rate of the full screen: of about 110,000 compounds, about 420 (0.38%) were called active. Rule as the data show it: active = inhibition above about 30% (passing the limit was not always enough); inconclusive = no clear call, values can overlap the other calls. Many of the other results were omitted from the sample, so actives are more common in it than they were.

Tested on: RmlC (dTDP-4-dehydrorhamnose 3,5-epimerase) and RmlD (dTDP-4-dehydrorhamnose reductase), coupled enzyme assay
Experiment: RmlC and RmlD coupled enzyme inhibitors, primary screen, biochemical, 384-well, compound mixtures, retest (AID 1532)
Conditions: 384-well mixture HTS, at 5.5 µM, stronger effect = higher value
[1] = measured here: mean retest inhibition

Structure (SMILES)	inhibition	inhibition [1]
COc1ccc(C(CC(=O)N2CCN(c3ccccc3)CC2)c2c(O)cc(OC)cc2OC)cc1 (stereo not given)	0.73% (inactive)	–
CN(C(=O)c1ccccn1)c1nnc(-c2ccccn2)s1	73.7% (active)	110%
CCCn1c(=NC(C)=O)c(C(=O)OCC)cc2c(=O)n3ccccc3nc21	48.4% (active)	60.1%
CC(=O)Nc1ccc(-c2cn3cccnc3n2)cc1	102% (active)	156%
C#CCCOC(=O)N1C2=NC(C(=O)OC)=C(C(=O)OC)[C@@H]3N(C)c4ccc(OC)cc4[C@]23C[C@H]1C(=O)OC	-9.08% (inactive)	–
O=C(Nc1ccccc1)c1ccccc1NC(=O)C(F)(F)F	8.91% (inactive)	–
O=C(NCc1ccccc1)c1onc(CSc2ccncc2)c1C(=O)NCc1ccccc1	2.05% (inactive)	–
C=CC1C(OC2OC(CO)C(O)C(O)C2O)OC=C(C(=O)OC)C1CC1CC(=O)CC(CC(=O)CCc2ccc(O)cc2)O1 (stereo not given)	3.85% (inactive)	–
O=c1[nH]snc1-c1c(Cl)cccc1Cl	-15.8% (inactive)	–
CCC1(CC)C(=O)C2=C3C1[C@H](C(=O)OC)C=C(C(=O)OC)C[C@H]3[C@H]1C(=O)N(Cc3ccccc3)C(=O)[C@H]1[C@H]2C (stereo not given in full)	-0.95% (inactive)	–
COc1ccc(-c2nnc(SCC(=O)c3ccc4c(c3)OCCO4)o2)cc1	-6.96% (inactive)	–
CC(=O)Nc1ccc(NC(=O)c2sc3nc4c(c(-c5ccc(C)cc5)c3c2N)CCC4)cc1	47.9% (active)	82.8%
CC(=O)Nc1sc2c(c1C(c1cccc(F)c1)N1CCN(CCO)CC1)CCCC2 (stereo not given)	-13.5% (inactive)	–
CC1(C)C=C2[C@H]3CC[C@@H]4[C@@]5(C)CCC(=O)C(C)(C)[C@@H]5CC[C@@]4(C)[C@]3(C)CC[C@@]2(C(=O)O)CC1	9.38% (inactive)	–
COc1ccc2c(c1)CCNC2Cc1ccc(OC)c(O)c1 (stereo not given)	-40.5% (inactive)	–
CCOC(=O)c1cccc(NC(=O)c2ccc(F)cc2F)c1	-9.66% (inactive)	–
CC1(C)S[C@@H]2[C@H](NC(=O)COc3ccccc3)C(=O)N2C1C(=O)OCc1ccccc1 (stereo not given in full)	5.36% (inactive)	–
CCO[C@H]1OC(C(=O)NCc2ccccc2)=C[C@@H](c2coc3ccccc3c2=O)[C@@H]1CCCO	1.17% (inactive)	–
CCC(C)[C@@H](C(=O)N1CCNCC1)n1cc(CCCCN)nn1 (stereo not given in full)	-10% (inactive)	–
C#CCOCCOCCOCCNc1nc(N2CCN(C(=O)[C@H](CCC(=O)O)n3cc(C(N)CO)nn3)CC2)nc(N2CCN(C(=O)[C@H](CCCCN)n3cc(C(N)CC(C)C)nn3)CC2)n1 (stereo not given in full)	12.9% (inactive)	–
NC(=O)c1sc2nc3c(c(-c4ccccc4)c2c1N)CCC3	-14.4% (inactive)	–
CCN1C(=O)N[C@@H](c2ccccc2)[C@H](C(C)=O)[C@H]1C	-8.96% (inactive)	–
COc1ccc(C2/C=C\CN(CC(C)C)CC(=O)N2Cc2ccc(F)cc2)cc1 (stereo not given)	-6.08% (inactive)	–
C#CCOCCOCCOCCNc1nc(N2CCN(C(=O)[C@H](CCC(=O)O)n3cc(C(N)CO)nn3)CC2)nc(N2CCN(C(=O)[C@H](CCCCN)n3cc(C(N)[C@H](C)CC)nn3)CC2)n1 (stereo not given in full)	2.59% (inactive)	–
C#CCOCCOCCOCCNc1nc(N2CCN(C(=O)[C@H](C(C)C)n3cc(CCO)nn3)CC2)nc(N2CCN(C(=O)[C@H](C(C)C)n3cc(CCO)nn3)CC2)n1	-12.1% (inactive)	–

Structure (SMILES)	inhibition	inhibition [1]
COc1ccc(C2/C=C\CN(S(=O)(=O)c3cccs3)CC(=O)N2Cc2ccc(F)cc2)cc1 (stereo not given)	-18.6% (inactive)	–
CC1=C(N2CCN(c3ncccn3)CC2)CCC1=O	12.7% (inactive)	–
O=C(NCc1cc(C(F)(F)F)cc(C(F)(F)F)c1)C1CC(c2cccc(F)c2)=NO1 (stereo not given)	2.58% (inactive)	–
Cn1ccnc1-c1nnn(-c2ccc(F)cc2)n1	-8.61% (inactive)	–
CCO[C@H]1OC(C(=O)O)=C[C@@H](C2CCCCC2)[C@@H]1CCCO	-6.81% (inactive)	–
CCCC(=O)Nc1cccc(-c2cn3ccsc3n2)c1	3.46% (inactive)	–
COC(=O)COc1ccc2oc(=O)cc(C)c2c1	10.6% (inactive)	–
CCO[C@@H]1OC(C(N)=O)=C[C@H](c2ccc(Br)cc2)[C@H]1CCCO	3.81% (inactive)	–
C/C=C(\C)C(=O)N1CC2(CC(c3cccc(NC(=O)CCCCC)c3)=NO2)C[C@@H]1C(N)=O (stereo not given in full)	-5.61% (inactive)	–
CC(C)CC(CO)N1CCN(C(=O)c2ccc(Cl)cc2Cl)CCC1=O (stereo not given)	-11.9% (inactive)	–
COc1ccc(OC)c2[nH]c(=O)c(CCNC(=O)C(C)(C)C)cc12	8.84% (inactive)	–
CCOC(=O)/C=C/CN(C(=O)OC(C)(C)C)S(=O)(=O)N1CC=CC1	-3.8% (inactive)	–
COC(C[C@@H](O)[C@H](C)[C@H](O)COCc1ccccc1)OC	2.05% (inactive)	–
COc1ccc(-c2csc(N3CCN(Cc4ccc5c(c4)OCO5)CC3)n2)cc1	25.8% (inactive)	–
C/C=C\C=C\C(=O)N1CC2(CC(c3cccc(NC(=O)/C(C)=C\C)c3)=NO2)C[C@H]1C(N)=O (stereo not given in full)	-0.91% (inactive)	–
CCOC(=O)c1ccccc1NC(=O)c1c(N)n(C)c(=O)[nH]c1=O	7.68% (inactive)	–
COC(C[C@H](O)CC(=O)[C@@H](C)OCc1ccccc1)OC	5.9% (inactive)	–
CCO[C@@H]1OC(C(=O)NC2CC2)=C[C@H](C)[C@H]1CCCO	-10.3% (inactive)	–
COP1(=O)C[C@@H](O)[C@@H](O)[C@@H](COCc2ccccc2)O1 (stereo not given in full)	11.1% (inactive)	–
CNC(=O)c1cc2c(ccc3ccccc32)oc1=N	52.7% (active)	155%
Cc1ccc(-c2cc(=O)c3ccc(F)cc3[nH]2)cc1	-13.2% (inactive)	–
NC(=O)CC[C@@H]1NC(=O)[C@@H]2CCCN2C(=O)c2cc([N+](=O)[O-])cc(F)c2NCCC[C@@H](C(N)=O)NC1=O	-71.2% (inactive)	–
Cc1cccc(NC(=O)c2sc3nc4c(c(-c5ccco5)c3c2N)CCC4)c1	20.3% (inactive)	–
O=C(O)C1=C[C@H](c2cccs2)C[C@H](OCCCCO)O1	5.69% (inactive)	–
NC(=O)CC[C@@H]1NC(=O)[C@H](CO)NC(=O)c2cc([N+](=O)[O-])cc(I)c2NCC[C@@H](C(N)=O)NC1=O	-1.33% (inactive)	–
